Compound activity: PubChem, National Center for Advancing Translational Sciences (NCATS)
Rab9 promoter act: activators of Rab9 promoter. Huh7 Rab9 promoter-luciferase reporter, luminescence, 24 h. Potency, µM (series often up to 9.22 µM), for inactives: top-dose activation, negative = inhibition, actives largely listed as activators. hit rate 2.8% among 320,000; also: % of control where 0% means no effect; nearly all actives have a fitted effect of over 60% in size
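Using Huh7 cells stably transfected with Rab9 promoter–luciferase, compounds were incubated 24 h at 37 °C, 5% CO2; luciferase luminescence was read 10 min after reagent addition.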
NPC1 prom act: activators of NPC1 promoter; Huh7 NPC1 promoter luciferase reporter, 24 h; Potency, µM (titrated, usually from 9.22 µM), for the others: at the top dose activation, actives largely listed as activators; hit rate 2.4% among 320,000; AID 485313; also: % of control where 0% means no effect; nearly all actives have a fitted effect of over 60% in size
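NPC1 promoter–luciferase Huh7 cells; 24 h compound; luminescence.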
KinaseGlo FLuc: Kinase-Glo luciferase inhibition (counter-screen); Q27757; Kinase-Glo luciferase, ATP luminescence, 8 min; Potency, µM (titrated, usually from 38.3 µM), without a hit: top-dose activity change, negative = inhibition, most hits filed as inhibitors; hit rate 0.28% among 200,000; also: % is scaled to controls: 0 for no effect and ±100 for the full control effect; nearly all actives have a fitted effect of over 60% in size
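Light output from Kinase-Glo luciferase with luciferin and 10 uM ATP in 50 mM imidazole pH 7.2, KCl, MgCl2, Tween 20, BSA; compound pin-delivered, 8-min ambient incubation, then luminescence read.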
SMN2 splice up: SMN2 splice variant enhancement; HEK293 SMN2-luciferase splicing reporter, luminescence, 30-36 h; Potency, µM (titrated, usually from 46.1 µM), inactives show at the top dose activity change, positive = activation, hits mostly activators; hit rate 2.8% among 210,000; AID 1458; also: % of control where 0% means no effect; nearly all actives have a fitted effect of over 55% in size
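HEK293 cells carry an SMN2 […]–luciferase reporter in which exon 7 inclusion puts luciferase in frame. Cells were plated 10-12 h before compound addition, then incubated 30-36 h at 37C. ONE-Glo luminescence was read; sodium butyrate at 4.5 mM final served as control.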
ELG1 genotoxic: inducers of genotoxicity in HEK293T ELG1-luciferase cells. HEK293T ELG1-luciferase reporter, luminescence, 16 h. Potency, µM (titrated, usually from 46 µM), for the others: at the top dose activity change, positive = activation, usual class: activators. hit rate 1.3% among 330,000. AID 504466; also: % of control where 0% means no effect; nearly all actives have a fitted effect of over 60% in size
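Step 1: seed 2,000 HEK293T ELG1-luciferase cells per well. Step 2: add compound or DMSO, incubate 16 hr at 37 °C. Step 3: ONE-Glo, 30 min at room temperature, read luminescence.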
FLuc counter: firefly luciferase modulation, counter-screen for miR-21 project | P08659 | purified FLuc, Km substrates, luminescence inhibition | Potency, µM (doses to about 57.5 µM), for the others: at the top dose activity change, negative = inhibition, actives largely listed as inhibitors | hit rate 6.9% among 360,000 | AID 588342;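 also: plate controls were vehicle for no effect and reference inhibitor for full effect; nearly all actives have a fitted effect of over 55% in size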
Target sequence (P08659 whole entry, looked up): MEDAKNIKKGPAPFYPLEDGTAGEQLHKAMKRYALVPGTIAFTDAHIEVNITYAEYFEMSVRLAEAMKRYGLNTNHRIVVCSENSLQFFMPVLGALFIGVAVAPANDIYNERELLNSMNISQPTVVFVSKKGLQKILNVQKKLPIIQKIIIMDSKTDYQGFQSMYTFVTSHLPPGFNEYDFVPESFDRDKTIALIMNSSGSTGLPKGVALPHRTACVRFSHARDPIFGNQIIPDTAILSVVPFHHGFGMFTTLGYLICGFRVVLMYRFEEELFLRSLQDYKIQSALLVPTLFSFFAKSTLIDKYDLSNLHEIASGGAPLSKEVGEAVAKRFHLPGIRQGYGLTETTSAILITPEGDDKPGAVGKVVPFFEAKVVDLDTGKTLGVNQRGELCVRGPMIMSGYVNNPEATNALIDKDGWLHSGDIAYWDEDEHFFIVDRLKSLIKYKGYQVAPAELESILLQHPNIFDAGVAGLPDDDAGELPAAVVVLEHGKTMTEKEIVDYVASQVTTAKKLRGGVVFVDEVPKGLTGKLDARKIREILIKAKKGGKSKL
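Biochemical qHTS of compounds, final roughly 60 µM downward over six points, against 10 nM purified firefly luciferase using Km concentrations of substrates (10 uM D-luciferin, 10 uM ATP) in Tris acetate pH 7.5 buffer; luminescence output.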
An asterisk follows results filed as active; ? = inconclusive; · = not tested or not shown; [ ] = remark or other dose. A selection: hits, their analogues and other compounds. The true share with any hit is near 7.5%. Calls follow the shape of the dose curve; as a rule, active = well fitted curve in the direction sought with a large enough effect; inconclusive = small, poorly fitted or top-dose-only effect, or another doubt; inactive = no such curve, though single readings can be large; an effect the other way counts as inactive or inconclusive. Potency is read from the fitted curve at half-maximal effect.

SMILES	Rab9 promoter act	NPC1 prom act	KinaseGlo FLuc	SMN2 splice up	ELG1 genotoxic	FLuc counter
COC(=O)c1ccc(C2=NOC(C)(c3sc(-c4ccccc4)nc3C)C2)cc1 (stereo not given)	0%	2%	·	·	4%	?
CCNC(=S)NNC(=O)c1cc(CC(C)C)nc2ccccc12	5%	-8%	-1%	-18%	-2%	?
Cc1ccccc1CNC(=O)C(=O)NCC(c1cccs1)S(=O)(=O)c1ccc(Cl)cc1 (stereo not given)	·	·	·	·	·	1%
COc1ccc(C2Nc3ccccc3C(=O)N2c2ccc(C)cc2)cc1Cn1cc([N+](=O)[O-])cn1 (stereo not given)	4µM*	4µM*	-8%	20µM*	12%	?
O=C(Nc1ccccn1)c1ccc(Cl)s1	4µM*	2.2µM*	·	·	?	?
Cc1nc(NC(=O)c2ccc(F)cc2)sc1C(=O)Nc1ccc2c(c1)CCC2	5%	0%	?	?	7%	13µM*
COC(=O)c1ccc(O)cc1	-2%	-4%	0%[39.9 µM]	·	-6%	9%
Cn1c(=O)c2sccc2n2c(CCCC(=O)Nc3ccc(Oc4ccc(Cl)cc4)cc3)nnc12	·	·	·	·	·	-19%
FC(F)Sc1ccc(NC(=S)NC2CCCCC2)cc1	?	26%	-2%	?	?	11µM*
CCN(CC)c1ccc(N=Cc2cc(Br)ccc2O)cc1	-6%	-1%	-3%	-17%	-7%	9.5µM*
O=C(/C=C/c1ccco1)Nc1ccc2c(c1)OCCO2	0.63µM*	2.2µM*	-17%	8.9µM*	-5%	1.9µM*
CCCC(=O)c1ccc(N2CCOCC2)c(F)c1	25%	?	-6%	-9%	6%	?
COC(=O)C(C)Oc1ccc(-c2nccc(-c3ccc(F)cc3)n2)cc1 (stereo not given)	0%	7%	·	·	4%	15µM*
COc1ccc(-c2cc(C(F)(F)F)n3ncc(-c4ccccc4)c3n2)cc1	·	·	·	0%	·	-3%
CC(C)C1COC(c2cccc3ccccc23)=N1 (stereo not given)	0.79µM*	3.2µM*	-22%	22µM*	21µM*	2.1µM*
Cc1ccc2nc(C)cc(SCC(=O)N/N=C/c3ccco3)c2c1	-6%	-9%	·	·	-7%	3%
O=C(NC1CCN(Cc2ccc(Cl)cc2Cl)CC1)c1ccccc1	-16%	-5%	·	·	-8%	0%
COc1cccc(N2CCN(c3ncnc4onc(-c5ccc(F)cc5)c34)CC2)c1	·	·	·	·	·	2%
COc1ccc(-c2noc(CSc3nnc(-c4ccccc4)n3C)n2)cc1	3%	2%	-3%	-5%	5%	21µM*
O=[N+]([O-])c1ccc2cn(-c3ccccc3)nc2c1	2µM*	?	-10%	18µM*	?	9.5µM*
O=C(Nc1ccc2nc(-c3ccccn3)[nH]c2c1)C1CCCCC1	?	?	-4%	11µM*	21µM*	5.4µM*
COc1ccc(/C=C2\CCC(C3CCCC3)C2=O)cc1 (stereo not given)	3.5µM*	4µM*	·	·	?	0.48µM*
Cc1ccc(-c2nc(C)c(CCNC(=O)c3ccco3)s2)cc1	·	·	·	·	·	17µM*
CCOC(=O)c1nn(-c2ccc(F)cc2)cc1O	?	?	8%	-17%	?	?
CCOc1ccc(NC(=O)c2ccc(NS(=O)(=O)c3cccs3)cc2)cc1	-2%	-6%	·	·	-1%	12µM*
SMILES	Rab9 promoter act	NPC1 prom act	KinaseGlo FLuc	SMN2 splice up	ELG1 genotoxic	FLuc counter
O=C1NC(=S)S/C1=C/c1ccc(N2CCOCC2)o1	11%	11%	?	-26%	15%	9.5µM*
O=C(Nc1nnc(SCC(=O)N2CCCc3ccccc32)s1)c1ccccc1	?	?	0%	11µM*	12%	1.5µM*
CCC(=O)Nc1ccc2c(c1)ncn2-c1ccccc1C	0%	-2%	0%	1%	4%	0%
O=C(Cc1ccccc1)Nc1ccccc1C(=O)NCC1CCCO1 (stereo not given)	-2%	-4%	·	·	2%	1%
c1ccc(Cn2c(-c3cccs3)nc3nc4ccccc4nc32)cc1	4%	16%	-1%	-5%	4%	15µM*
CCc1ccc(CNc2ccc3c(c2)ncn3C)cc1	2.8µM*	2.2µM*	-3%	11µM*	?	9.5µM*
Clc1ccc(-c2cc3ccccc3[nH]2)cc1	4µM*	?	0%	18%	?	9.5µM*
Oc1ccc(-c2nc(-c3ccc(F)cc3)c(-c3ccncc3)[nH]2)cc1	-12%[46.1 µM]	-16%[46.1 µM]	-3%	-19%	-8%	-8%
